From PubChem BioAssay AID504834 (National Center for Advancing Translational Sciences (NCATS), 2011)
The whole screen tested about 320,000 compounds, of which about 22,000 (6.9%) were called active. Entries that show only a call come without a potency. Roughly 27% stayed inconclusive and do not appear here. The call rests on the fitted dose curve; in most records, active means well fitted inhibition curve with a large enough effect; inconclusive means small, poorly fitted or top-dose-only effect, or another doubt; inactive means no such curve, though single readings can be large or run the other way. Many of the other results were omitted from the sample, so actives are more common in it than they were.

assay: Primary qHTS for delayed death inhibitors of the malarial parasite plastid, 96 hour incubation; conditions: P. falciparum luciferase reporter growth; series mostly up to 28.7 µM
How it was run: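 P. falciparum expressing integrated firefly luciferase, in erythrocytes at 2% hematocrit, 0.05% parasitemia, incubated with compounds 96 h at 37 C, 5% CO2. Growth inhibition read as loss of luminescence; two-generation exposure targets delayed-death apicoplast inhibitors.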
Potency means the concentration at half of the fitted maximal effect.

Row | SMILES | Potency
1 | CCN(CC)S(=O)(=O)c1ccc2[nH]c(=O)cc(C(=O)N(C)C3CCS(=O)(=O)C3)c2c1 (centres undefined) | inactive
2 | Cc1ccc(CN(CC(=O)NC2CCCCC2)C(=O)c2csnn2)cc1 | inactive
3 | Cc1ccc(S(=O)(=O)c2nc(-c3cccs3)oc2NCc2cccnc2)cc1 | 11.7 µM (active)
4 | COc1ccc(NC(=O)c2cc(-c3cc(OC)c(OC)c(OC)c3)nc3ccccc23)c(OC)c1 | 2.62 µM (active)
5 | O=C(CN1C(=O)COc2ccccc21)NCCN1CCc2ccccc2C1 | inactive
6 | CCOC(=O)C1CN(S(=O)(=O)c2ccc(OC)cc2)c2cc(Cl)ccc2O1 (centres undefined) | inactive
7 | CC(NC(=O)c1cc(=O)[nH]c2ccccc12)c1ccc(F)cc1F (centres undefined) | inactive
8 | Cc1ccc(C(=O)N(CC(=O)NC2CCCC2)c2ccc(F)cc2)s1 | inactive
9 | O=C(CN1CCC(NC(=O)Nc2ccccc2)CC1)Nc1cccc([N+](=O)[O-])c1 | inactive
10 | O=[N+]([O-])c1ccccc1Nc1ccc(O)cc1 | inactive
11 | COc1cccc(C(=O)NNC(=O)/C=C/c2ccccc2)c1 | inactive
12 | COCCNC(=O)COc1ccc(C)c(C)c1 | inactive
13 | CCOc1cc(/C=N/NC(=O)OC)ccc1OCCSc1ccc(Cl)cc1 | 10.4 µM (active)
14 | CCCCCCCCCCCCN1C(=O)CSC1c1cccnc1 (centres undefined) | 1.65 µM (active)
15 | Cc1nc(-c2ccc(F)cc2)c(CC(=O)N2CCN(S(=O)(=O)c3ccc(F)cc3)CC2)s1 | 13.1 µM (active)
16 | CC(C)(O)C(=O)NN(C(=O)c1ccccc1)c1cccc(Br)c1 | inactive
17 | COc1ccc(S(=O)(=O)NCCc2cc3ccc(C)c(C)c3[nH]c2=O)cc1 | 8.28 µM (active)
18 | Cc1cc(-c2nnc(SCC(=O)Nc3ccc(S(N)(=O)=O)cc3)n2N)n[nH]1 | inactive
19 | COc1ccc(-c2ccc3nnc(SCC(=O)Nc4ccc(NC(C)=O)cc4)n3n2)cc1 | inactive
20 | CCc1ccc(NC(=O)Cn2ncn3c(cc4ccccc43)c2=O)cc1 | 1.47 µM (active)
21 | COc1ccc(C)cc1NC(=O)CCCN1C(=O)NC(C)(C)C1=O | inactive
22 | CCCCn1c(N)c(N(CC)C(=O)c2ccccc2C(F)(F)F)c(=O)[nH]c1=O | inactive
23 | O=C(Nc1ccccc1)N1CCN(C(=O)Nc2ccccc2)CC1 | inactive
24 | COc1ccc(C(CC(=O)N2CCN(c3ccccc3)CC2)c2c(O)cc(OC)cc2OC)cc1 (centres undefined) | 11.7 µM (active)
25 | COc1ccc(-n2cc(CN(C)Cc3n[nH]c(=O)[nH]3)c(-c3cccc(F)c3)n2)cc1 | inactive
26 | COc1ccc(C(C(=O)NC2CCCCC2)N(C(=O)c2snc(C(N)=O)c2N)c2ccccc2OC)cc1 (centres undefined) | inactive

Row | SMILES | Potency
27 | N#Cc1cccc(NC(=O)CN2CCCCCC2)c1 | inactive
28 | CCS(=O)(=O)NCCc1ccc(OC)c(OC)c1 | inactive
29 | O=C(CCCN=C1NS(=O)(=O)c2ccccc21)OCC(=O)c1ccc(F)c(F)c1 | inactive
30 | COc1ccc(CCNS(=O)(=O)c2ccc(F)cc2)cc1OC | inactive
31 | NS(=O)(=O)c1ccc(CCNC(=O)CN2C(=O)c3ccccc3S2(=O)=O)cc1 | inactive
32 | CC(=O)Nc1ccc(C(=O)N(C2=NC(C)CS2)c2ccc(Cl)cc2)cc1 (centres undefined) | inactive
33 | COc1cccc(/C=N/NC(=O)c2[nH]nc3c2CCc2ccccc2-3)c1O | inactive
34 | CC(C)(C)C(=O)Nc1ccc(-c2cn3cccnc3n2)cc1 | inactive
35 | Cc1ccc(OCC(=O)N2CCN(S(=O)(=O)c3ccc(Cl)s3)CC2)cc1C | 9.28 µM (active)
36 | Cc1nn(Cc2ccccc2)c(C)c1NS(=O)(=O)c1ccccc1 | 10.4 µM (active)
37 | CC(C)(C)n1nnnc1C(c1ccc(F)cc1)N1CCN(Cc2ccc3c(c2)OCO3)CC1 (centres undefined) | inactive
38 | COc1cccc(C(=O)NNC(=O)c2ccccc2Br)c1 | inactive
39 | COc1ccc(N(CC(=O)N2CCCCCC2)S(=O)(=O)c2ccccc2)cc1 | inactive
40 | COc1ccc(S(=O)(=O)NCC(c2ccco2)N2CCOCC2)cc1 (centres undefined) | inactive
41 | COC(=O)C1=CN(c2ccc(F)c(F)c2)C=C(C(=O)OC)C1c1ccc([N+](=O)[O-])cc1 | inactive
42 | Cc1cc(=O)oc2cc(OCCC[n+]3ccccc3)ccc12 | 4.65 µM (active)
43 | O=C(CSc1nnc2n1CCCN2)c1ccccc1 | inactive
44 | CCc1ccccc1NC(=O)c1cccs1 | inactive
45 | Cc1cccc(C)c1NC(=O)CSc1nnc(-c2ccccc2)n1Cc1ccc2c(c1)OCO2 | inactive
46 | Cc1ccn2c(=O)nc(SCC(=O)NCc3ccc4c(c3)OCO4)nc2c1 | inactive
47 | O=C(NC(C(=O)NCCN1CCOCC1)C12CC3CC(CC(C3)C1)C2)C1CCCCC1 (centres undefined) | inactive
48 | CCOC(=O)C1=C(CSc2nccn2C)NC(=O)NC1c1ccc(OC)cc1 (centres undefined) | 13.1 µM (active)
49 | Cc1ccccc1Nc1c([N+](=O)[O-])ccc2nonc12 | inactive
50 | CC1Cc2cc(/C(O)=C3\C(=O)C(=O)N(Cc4cccnc4)C3c3ccccc3F)ccc2O1 (centres undefined) | inactive
51 | Cc1ccc(S(=O)(=O)N/N=C(\c2ccccc2)C2CC2)cc1 | inactive
52 | O=[N+]([O-])c1ccc(C=Nc2ccc(Cl)cc2Cl)s1 | inactive

Row | SMILES | Potency
53 | Cn1cccc1C(=O)NNC(=O)COc1ccc(Br)cc1 | inactive
54 | COc1ccc(-c2cnc(SCCNC(=O)c3ccc4c(c3)OCO4)[nH]2)cc1 | inactive
55 | CNC(=O)COC(=O)c1cc(-c2ccc(OC)cc2)nc2ccccc12 | inactive
56 | Cc1cc(NC(=O)CCS(=O)(=O)c2ccc(F)cc2)no1 | inactive
57 | Cc1ccc(Cn2c(C)c3cnn(CC(=O)NCc4ccccn4)c(=O)c3c2C)cc1 | inactive
58 | O=C(Nc1ccccc1)N1CCN(Cc2ccccc2)CC1 | inactive
59 | CCCOC1CCCN(C(=O)c2cc(COc3cncc(Cl)c3)on2)C1 (centres undefined) | inactive
60 | Cc1cc(=O)[nH]c(N/N=C/c2c(C)nn(-c3ccccc3Cl)c2Cl)n1 | 2.94 µM (active)
61 | COc1ccc(NC(=O)NCc2ccc3c(c2)OCO3)c(OC)c1 | inactive
62 | O=C(Nc1ccc(F)cc1)c1ccc(S(=O)(=O)NCc2cccnc2)cc1 | inactive
63 | COc1ccc(C(=O)NC2CC2)cc1OC1CCN(Cc2ccc(SC)cc2)CC1 | inactive
64 | COc1cc2c(cc1OC)C(C(=O)Nc1cc(C)c(OC)c(C)c1)CC(=O)N2 (centres undefined) | inactive
65 | CCOC(=O)c1c(C)[nH]c2c1-c1ccccc1C(=O)C2=O | 1.47 µM (active)
66 | CCOc1ccc(S(=O)(=O)NCCC(=O)N2CCCCCCC2)cc1 | inactive
67 | Cc1ccc(NC(=O)CSc2sc3c(O)cc(=O)[nH]c3c2C#N)cc1C | inactive
68 | Cc1ccc(-n2nc3c(=O)n(C(C)C(=O)NCc4ccc5c(c4)OCO5)nc(C)c3c2C)cc1 (centres undefined) | 1.31 µM (active)
69 | CCC(C(=O)N1CCN(S(=O)(=O)c2sc(C(=O)O)c(C)c2C(=O)O)CC1)c1ccccc1 (centres undefined) | inactive
70 | O=C(Nc1cc(C(F)(F)F)ccc1Cl)c1cc(C2CC2)on1 | inactive
71 | CC(C)NC(=O)COCc1cc(-c2ccc3c(c2)OCO3)on1 | inactive
72 | O=C(Cn1cnc2ccccc2c1=O)Nc1cccc(S(=O)(=O)N2CCCCC2)c1 | inactive
73 | CCn1cc(C(=O)N2CC(C)CC(C)C2)c(=O)c2cc(S(=O)(=O)N3CCCC3)ccc21 (centres undefined) | inactive
74 | CCCCN1Cc2c(nc3cc(-c4ccccc4)[nH]n3c2=O)C1=O | inactive
75 | C[N+]1(C)CCOC(O)(c2ccc(-c3ccc(C4(O)C[N+](C)(C)CCO4)cc3)cc2)C1 (centres undefined) | 5.86 µM (active)
76 | CCCCCCOC(=O)NCC(O)c1ccccc1 (centres undefined) | inactive
77 | CCOc1ccc(NC(=O)COc2ccc(C(=O)N3CCC(C(N)=O)CC3)cc2OC)cc1 | inactive
78 | Cc1nc(-c2ccc(F)cc2)c(CC(=O)N(C)CC(=O)Nc2c(C)cccc2C)s1 | inactive

Row | SMILES | Potency
79 | Cc1ccc(C(=O)OCC(=O)Nc2ccc(Cl)cn2)cc1S(=O)(=O)N1CCOCC1 | inactive
80 | Cc1csc(NC(=O)CSc2nnc(-c3cccnc3)o2)n1 | inactive
81 | Fc1ccc(-c2csc(-c3ccc(C4SCCS4)cc3)n2)cc1F | inactive
82 | COc1ccc(CCNC(=O)COC(=O)C2CCCCC2)cc1 | inactive
83 | CCC(NC(=O)C1CCCC1)c1ccc(C)cc1 (centres undefined) | inactive
84 | O=C(NCc1ccc2c(c1)OCO2)c1ccc2c(c1)C(=O)N(CC1CCCO1)C2=O (centres undefined) | inactive
85 | CC(OC(=O)c1cc2ccccc2o1)C(=O)Nc1ccc(N2CCOCC2)cc1 (centres undefined) | inactive
86 | CC(C)(C)c1cc(C(=O)N/N=C/c2ccc([N+](=O)[O-])s2)n[nH]1 | 1.65 µM (active)
87 | Cc1ccc(-c2noc(CNC(=O)c3ccoc3C)n2)cc1 | inactive
88 | C[N+](C)(C)CCNC(=O)c1cc[n+](Cc2ccccc2)c(/C=N/O)c1 | inactive
89 | COCCn1c(SCC(=O)Nc2nc(C)cs2)nnc1C(C)C | inactive
90 | Cn1nccc1NS(=O)(=O)c1ccc(F)cc1 | inactive
91 | Cc1c(OC(C)C(=O)N[C@@H](Cc2ccccc2)C(=O)O)ccc2c3c(c(=O)oc12)CCCC3 (some centres undefined) | inactive
92 | c1cnc(N2CCN(c3ccc4ccccc4n3)CC2)nc1 | inactive
93 | O=C(c1cnc(Cl)c(Cl)c1)N1CCN(S(=O)(=O)c2ccc(F)cc2)CC1 | inactive
94 | COc1cccc(/C=N\NC(=O)C2=NNC(=O)C2C)c1O (centres undefined) | 4.15 µM (active)
95 | O=C(Nc1ccccn1)C1CCN(S(=O)(=O)c2ccc3c(c2)OCCO3)CC1 | inactive
96 | C/C(CCC(=O)OC[C@H]1O[C@H](C#Cc2ccccc2)C=C[C@@H]1Oc1ccc(C)cc1)=N\OC[C@@H](O)[C@H]1O[C@@H]2OC(C)(C)O[C@@H]2[C@H]1O | 13.1 µM (active)
97 | c1ccc2cc3c(NCCN4CCOCC4)ccnc3cc2c1 | 0.165 µM (active)
98 | CCC1(CC)NC(=O)N(CC(=O)OCC(=O)c2cc(C)c(C)cc2C)C1=O | inactive
99 | Cc1cc(=O)oc2ccc(OCC(=O)O)cc12 | inactive
100 | O=C(CN1CCC(O)(c2cccc(C(F)(F)F)c2)CC1)NCCc1ccccc1 | inactive
101 | O=C(c1cc2cc(F)ccc2[nH]1)N1CCN(c2ccc(F)cc2)CC1 | inactive
102 | CN1C(C(=O)NCc2ccco2)CC2Cn3c(nc4ccccc43)C21 (centres undefined) | inactive
103 | CCOc1ccc(C(CC(=O)O)NC(=O)Cc2ccccc2)cc1OC (centres undefined) | inactive
104 | Cc1ccc(-c2nc(CS(=O)(=O)CC(=O)NCc3ccc4c(c3)OCO4)c(C)o2)cc1 | 14.7 µM (active)
